The results in this text go back to PubChem BioAssay (NCATS).

Results filed as inconclusive are left out. Values without a mark were called inactive. Calls follow the shape of the dose curve; as a rule, active = well fitted curve in the direction sought with a large enough effect; inconclusive = small, poorly fitted or top-dose-only effect, or another doubt; inactive = no such curve, though single readings can be large or run the other way.
% is scaled to controls: 0 for no effect and ±100 for the full control effect.

The test is described as follows: qHTS Assay for Identifying Gametocytocidal Compounds (AID 743244).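 Also: actives lower the fluorescent signal which means gametocytes are killed.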 As to conditions: P. falciparum 3D7 stage III-V gametocytes, alamarBlue, 72 h; max response: stronger effect = lower value. The gist of the method: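 Viability read-out was resazurin reduction (alamarBlue, 24 h) measured at Ex 525/Em 598 nm. Beforehand, late-stage (III-V) 3D7 P. falciparum gametocytes at 20,000 cells/well were incubated with compound 72 h at 37C under 5% CO2.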
A general note: In qHTS, concentration-response curves come from the screen itself.
For the compound `O=C(CCBr)N1CCN(C(=O)CCBr)CC1`, the max response is -1.41%.
The figure for `N[C@@H](Cc1ccc(O)cc1)C(=O)O` is 0.124%; for `CNCc1ccccc1` it is 8.64%.
To `NC(=O)NS(=O)(=O)c1ccc(N)cc1` belongs 3.95%.
The figure for `Cc1ccc(S(=O)(=O)NC(=O)NC2CCCCCCC2)cc1` is 5.01%; for `O=c1[nH]c2cc(C(F)(F)F)c(N3CCOCC3)cc2n(CP(=O)(O)O)c1=O` it is 2.6%; for `CC(=O)Oc1cccc(O)c1` it is 2.07%.
Consider `CC1CCN(CCCC(=O)c2ccc(F)cc2)CC1`, for which the max response was 1.92%.
To `C[C@@H](c1ncncc1F)C(O)(Cn1cncn1)c1ccc(F)cc1F` (some centres undefined) belongs 4.12%; to `Nc1ncnc(Nc2ccccc2)n1`, -1.5%; to `CCN1CC(CCN2CCOCC2)C(c2ccccc2)(c2ccccc2)C1=O` (centres undefined), 3.23%.
In the case of `COc1ccccc1OCC(O)CO` (centres undefined), the max response was 10.4%.
The figure for `O=C(O)c1ccc(OCCCOc2ccc(C(=O)O)cc2)cc1` is 1.74%; for `CC(=O)Nc1ccc(OCCOCCOc2ccc(NC(C)=O)cc2)cc1` it is 1.8%; for `CC(=O)OCC(=O)[C@@]1(O)CC[C@H]2[C@@H]3CCC4=CC(=O)C=C[C@]4(C)[C@@]3(F)[C@@H](O)C[C@@]21C` it is 18.9%.
To `COc1ccc(C(=O)NCc2ccc(OCCN(C)C)cc2)cc1OC` belongs 7.72%; to `CN1C(=O)CC(c2ccccc2)C1=O` (centres undefined), -11.3%.
For `COc1ccccc1OC(=O)Oc1ccccc1OC`, the max response was 1.99%.
In the case of `NCC1CCC(C(=O)Oc2ccc(CCC(=O)O)cc2)CC1` (centres undefined), the max response was 9.03%.
To `Cc1c(NC(=O)c2cccnc2)c(=O)n(-c2ccccc2)n1C` belongs -5.32%.
The figure for `O=C(O)CCC(=O)O` is 4.69%; for `CC(=O)N(CC(O)CN(C(C)=O)c1c(I)c(C(=O)NCC(O)CO)c(I)c(C(=O)NCC(O)CO)c1I)c1c(I)c(C(=O)NCC(O)CO)c(I)c(C(=O)NCC(O)CO)c1I` (centres undefined) it is -5.28%; for `O=c1[nH]cnc2nc[nH]c12` it is -7.32%.
With `O=C(Cn1ccnc1[N+](=O)[O-])NCc1ccccc1`, the max response is -2.89%.
The figure for `CC(C)=CCC[C@@](C)(O)[C@H]1CC=C(C)CC1` is 10.2%; for `Cc1ccccc1N=Nc1ccc(N=Nc2c(O)ccc3ccccc23)c(C)c1` it is 7.02%; for `CCC(C)(CN(C)C)OC(=O)c1ccccc1` (centres undefined) it is -2.53%.
The figure for `C[n+]1ccccc1/C=N/O` is 8.92%; for `C=CCOc1ccccc1OCC(O)CNC(C)C` (centres undefined) it is 5.69%; for `CC1CCc2cc(F)cc3c(=O)c(C(=O)O)cn1c23` (centres undefined) it is -10.9%.
On to `CC(C)NC[C@@H](O)COc1ccc(CC(N)=O)cc1`, for which the max response was 23.6%.
The figure for `O=C(O)[C@@H]1[C@H]2C[C@H]3c4[nH]c5ccccc5c4CCN3C[C@@H]2CC[C@@H]1O` is -6.8%; for `Nc1ncnc2c1ncn2[C@@H]1O[C@H](COP(=O)(O)O)[C@@H](O)[C@H]1O` it is -1.97%.
The figure for `CC[C@H](C)[C@H](N)C(=O)O` is -11.6%.
With `NC(=O)CCCCC1CCSS1` (centres undefined), the max response is 0.706%.
For `O=C(O)/C=C/c1ccc(Cn2ccnc2)cc1`, the max response was 13.5%.
To `CCOC(N)=O` belongs -2.14%.
Take `CC(C)(C)C(=O)OCOC(=O)[C@@H]1N2C(=O)[C@@H](NC(=O)[C@H](N)c3ccccc3)[C@H]2SC1(C)C`: the max response is 0.54%.
To `O=C(Cn1ccnc1[N+](=O)[O-])NCCO` belongs 11.8%.
